Counter-ions that a name gives are not always drawn.
Columns and labels:
Experiment in all cases: Euclidean distance of Cell Painting phenotypic profile (signed KS, 77 features) to DMSO centroid (dimensionless distance); 5 or 10 uM (library dependent); higher = stronger phenotypic change vs DMSO (phenoactivity)
Conditions in all cases: 48 h
786-O = tested on: 786-O
Procedure, shortened: (§1)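 Harmony extracted 77 features from 20X confocal images (9 fields/well) of stained cells, scoring each as a signed Kolmogorov-Smirnov statistic against same-plate vehicle wells. The cells, five cancer lines and a healthy fibroblast line, had received library compounds for 48 h at 10 or 5 uM depending on library, with 0.1% DMSO final. Phenoactivity is the Euclidean distance from each plate-position-corrected, correlation-weighted, top-dose replicate-averaged profile to the median vehicle profile.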

A549 = tested on: A549
Procedure, shortened: as §1

FB = tested on: FB
Procedure, shortened: as §1

HEPG2 = tested on: HEPG2
Procedure, shortened: as §1

OVCAR4 = tested on: OVCAR4
Procedure, shortened: as §1

Compound	Euclidean distance (786-O)	Euclidean distance (A549)	Euclidean distance (FB)	Euclidean distance (HEPG2)	Euclidean distance (OVCAR4)
Cc1ncc([N+](=O)[O-])n1CC(C)O (stereo not given) [Secnidazole]	1.02	0.496	0.982	1.12	0.655
CCCCCCCCCC(=O)N[C@@H](Cc1c[nH]c2ccccc12)C(=O)N[C@H](CC(N)=O)C(=O)N[C@@H](CC(=O)O)C(=O)N[C@@H]1C(=O)NCC(=O)N[C@@H](CCCN)C(=O)N[C@@H](CC(=O)O)C(=O)N[C@H](C)C(=O)N[C@@H](CC(=O)O)C(=O)NCC(=O)N[C@H](CO)C(=O)N[C@@H]([C@H](C)CC(=O)O)C(=O)N[C@@H](CC(=O)c2ccccc2N)C(=O)O[C@@H]1C [Daptomycin]	1.06	0.544	0.795	0.461	1.14
C[C@H](CSC(=O)c1ccccc1)C(=O)N1C[C@@H](Sc2ccccc2)C[C@H]1C(=O)O [Zofenopril calcium]	0.845	0.393	0.787	0.559	0.93
C=CCc1ccc(O)c(-c2cc(CC=C)ccc2O)c1 [Magnolol]	1.13	0.915	0.817	0.94	1.17
CS(=O)(=O)c1ccc(Oc2cc(F)cc(C#N)c2)c2c1[C@H](O)C(F)(F)C2	1.1	1.02	1.28	0.605	1.38
CNC(=O)c1c(C)oc2cc(Oc3ncnc4cc(OC)c(OC)cc34)ccc12 [Fruquintinib]	1.24	1.24	2.06	0.855	1.44
CN1CCN(C(c2ccccc2)c2ccccc2)CC1 [Cyclizine 2HCl]	1.05	0.919	1.58	0.689	1.37
CN1[C@@H]2CC[C@H]1C[C@@H](OC(=O)c1c[nH]c3ccccc13)C2 [Tropisetron HCl]	0.839	1.16	1.16	0.825	0.93
CCCCC1(COC(=O)CCC(=O)O)C(=O)N(c2ccccc2)N(c2ccccc2)C1=O [Suxibuzone]	0.771	0.893	1.12	0.518	1.57
O=C(O)c1cc(O)c2c(c1)[C@H]([C@H]1c3cc(C(=O)O)cc(O)c3C(=O)c3c(O[C@@H]4O[C@H](CO)[C@@H](O)[C@H](O)[C@H]4O)cccc31)c1cccc(O[C@@H]3O[C@H](CO)[C@@H](O)[C@H](O)[C@H]3O)c1C2=O [Sennoside A]	0.91	0.674	1.07	0.438	1.12
COc1ccc([C@@H]2Sc3ccccc3N(CCN(C)C)C(=O)[C@@H]2OC(C)=O)cc1 [Diltiazem HCl]	0.663	1.04	0.788	0.773	0.53
Cc1ccccc1C(OCCN(C)C)c1ccccc1 (stereo not given) [Orphenadrine Hydrochloride]	0.905	1.11	0.736	0.938	1.08
CC(CN(C)C)CN1c2ccccc2CCc2ccccc21 (stereo not given) [Trimipramine Maleate]	1.08	1.02	1.91	1.2	1.57
CC/C=C\C/C=C\C/C=C\C/C=C\C/C=C\CCCC(=O)O [Eicosapentaenoic Acid]	0.992	1.07	0.941	0.664	1.41
N[C@H]1C(O)O[C@H](CO)[C@@H](O)[C@@H]1O (stereo not given in full) [Glucosamine]	0.508	0.407	0.896	1.07	1.28
Cc1c(C)c2c(c(C)c1O)CCC(C)(COc1ccc(CC3SC(=O)NC3=O)cc1)O2 (stereo not given) [Troglitazone (CS-045)]	1.4	1.51	0.893	0.876	1.2
CN(CCOc1ccc(NS(C)(=O)=O)cc1)CCc1ccc(NS(C)(=O)=O)cc1 [Dofetilide]	0.968	1.19	1.24	0.609	1.02
Cc1ccc(C(=O)Nc2ccc(CN3CCN(C)CC3)c(C(F)(F)F)c2)cc1C#Cc1cnc2[nH]ncc2c1 [GZD824 Dimesylate]	4.23	4.68	5.04	5.49	4.87
S=C(N/N=C1/CCCc2cccnc21)N1CCN(c2ccccn2)CC1	3.03	3.6	3.2	2.23	1.11
COC(=O)OCOc1c2n(ccc1=O)N([C@@H]1c3ccccc3SCc3c1ccc(F)c3F)[C@@H]1COCCN1C2=O [Baloxavir marboxil]	0.818	1.3	1.58	0.558	0.843
COc1ccc2cc1Oc1ccc(cc1)C[C@H]1c3cc(c(OC)cc3CCN1C)Oc1c(OC)c(OC)cc3c1[C@H](C2)N(C)CC3 [Tetrandrine]	4.3	4.1	2.97	1.84	2.11
Cc1cc(C)nc(NS(=O)(=O)c2ccc(N)cc2)n1 [Sulfamethazine]	1.04	0.914	0.861	0.849	1.17
CSc1ccc(OCc2ncc([N+](=O)[O-])n2C)cc1 [Fexinidazole]	1.24	1.03	0.976	0.857	1.16
CC(C)(C)NC[C@H](O)COc1nsnc1N1CCOCC1 [Timolol Maleate]	1.22	0.771	0.609	0.591	1.76
NS(=O)(=O)c1cc2c(cc1Cl)NC(C(Cl)Cl)NS2(=O)=O (stereo not given) [Trichlormethiazide]	1.14	0.794	0.859	0.531	0.98

Compound	Euclidean distance (786-O)	Euclidean distance (A549)	Euclidean distance (FB)	Euclidean distance (HEPG2)	Euclidean distance (OVCAR4)
Cc1cc2c(C(N)=O)cccc2n1-c1nc2c(c(NCc3ccccc3)n1)COCC2	6.05	2.9	7.18	4.68	3.98
CCCNC(=O)NS(=O)(=O)c1ccc(Cl)cc1 [Chlorpropamide]	1.01	0.601	0.968	0.632	1.99
CC[C@H](C)[C@H](N)C1=N[C@H](C(=O)N[C@@H](CC(C)C)C(=O)N[C@H](CCC(=O)[O-])C(=O)N[C@H](C(=O)N[C@H]2CCCCNC(=O)[C@H](CC(N)=O)NC(=O)[C@@H](CC(=O)[O-])NC(=O)[C@H](Cc3cnc[nH]3)NC(=O)[C@@H](Cc3ccccc3)NC(=O)[C@H]([C@@H](C)CC)NC(=O)[C@@H](CCCN)NC2=O)[C@@H](C)CC)CS1.[Zn+2] [Bacitracin Zinc]	0.919	0.811	0.932	1.77	1.44
C=C(C)[C@@H]1CC=C(CO)CC1 [Perillyl alcohol]	0.887	0.815	0.953	1.09	1.74
CNCCCC1c2ccccc2C=Cc2ccccc21 [Protriptyline hydrochloride]	1.15	0.784	1.82	1.74	0.952
NC(=O)c1ncn([C@@H]2O[C@H](CO)[C@@H](O)[C@H]2O)c1O [Mizoribine]	1.26	0.927	0.917	0.657	0.855
CN(C)C(=N)NC(=N)N [Metformin HCl]	1.61	0.837	1.26	0.474	1.78
Nc1ccncc1N [3.4-Diaminopyridine]	1.58	1.24	1.38	0.828	1.15
CCn1cc(C(=O)O)c(=O)c2cnc(N3CCNCC3)nc21 [Pipemidic acid]	1.47	0.855	1.02	0.639	1.13
O=C(NCCN1CCOCC1)c1ccc(Cl)cc1	1.01	1.34	0.812	0.538	1.07
COc1ccc(CN(CCN(C)C)c2ccccn2)cc1 [Pyrilamine Maleate]	0.832	0.864	1.11	0.605	1.5
Nc1nc2cc(-c3ccc4ncc(C(=O)N5CCOCC5)n4c3)ccc2o1 [Serabelisib (INK-1117.MLN-1117.TAK-117)]	1.02	1.76	2.6	1.39	1.61
CCC(C)(Oc1ccc(C2(c3ccc(OC(C)(CC)C(=O)O)cc3)CCCCC2)cc1)C(=O)O (stereo not given) [Clinofibrate]	1.38	0.971	0.938	0.433	1.33
COc1c2occc2cc2ccc(=O)oc12 [Methoxsalen]	0.745	0.658	0.948	0.988	1.08
Cc1nnc(C(=O)NC(C)(C)c2nc(C(=O)NCc3ccc(F)cc3)c(O)c(=O)n2C)o1 [Raltegravir (MK-0518)]	1.17	0.695	1.11	0.537	1.35
CCOC(=O)c1ncn2c1CN(C)C(=O)c1cc(F)ccc1-2 [Flumazenil]	1.08	0.73	1.11	0.383	0.959
O=C(Nc1ccc(OC(F)(F)Cl)cc1)c1cnc(N2CC[C@@H](O)C2)c(-c2cc[nH]n2)c1 [Asciminib (ABL001)]	1.54	1.72	1.32	1.2	1.39
CC1=C(C(=O)O)N2C(=O)[C@@H](NC(=O)[C@H](N)c3ccccc3)[C@H]2SC1 [Cephalexin]	1.16	1.01	1.05	0.939	1.1
CC1(C)S[C@@H]2[C@H](NC(=O)[C@H](NC(=O)N3CCNC3=O)c3ccccc3)C(=O)N2[C@H]1C(=O)O [Azlocillin sodium salt]	0.826	0.805	1.08	0.67	1.47
COC(=O)/C=C/C(=O)OC [Dimethyl Fumarate]	1.01	1.07	0.598	1	1.15
Cc1cc(Nc2cc(N)ncn2)c(=O)n2c1C(=O)NC21CCCCC1	0.779	0.866	1.08	0.427	1.18
CC(C)n1c(/C=C/C(O)CC(O)CC(=O)O)c(-c2ccc(F)cc2)c2ccccc21 (stereo not given) [Fluvastatin Sodium]	3.02	2.4	3.84	1.86	2.29
C(=C\c1ccccc1)/CN1CCN(C(c2ccccc2)c2ccccc2)CC1 [Cinnarizine]	0.758	1.16	1.01	0.713	1.63
Nc1ccc2cc3ccc(N)cc3nc2c1 [Proflavine Hemisulfate]	4.95	4.91	5.65	5.57	5.46
C=C1CC[C@@H]2[C@](C)(CO)[C@H](O)CC[C@@]2(C)[C@@H]1C/C=C1/C(=O)OC[C@H]1O [Andrographolide]	2.41	1.6	1.96	1.62	1.67
